Measured values taken from PubChem BioAssay (NCI).
The panel holds about 79,000 compounds, 15% with a hit somewhere; the sample as a whole holds those more often. Active and inactive are the calls of the source. No stated cut-off is given here; in the data, active means growth inhibition above about 70%; inactive means the rest. *1 amine or outer side, *2 acyl side, *3 side chain or, on linkers, in order; H or OH if unused. Where a SMILES comes first, the peptide text is derived from it. [ ]: non-standard residue; d: D form. X12 = NC(N)=NCC(O)CC(N[*:1])C(=O)[*:2]; Orn = NCCC[CH](N)C(=O)O

Assays:
[1] = NCI Yeast Anticancer Drug Screen. Data for the rad50 strain (AID 155);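 further: 0% = growth of vehicle-only cultures of the same strain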; details: S. cerevisiae rad50 strain growth inhibition; at 50.0 µM; active compounds read high
Procedure, shortened: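 Vehicle-treated cultures provide the reference for the growth inhibition reported for compound-exposed, repair-deficient yeast.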

[2] = NCI Yeast Anticancer Drug Screen. Data for the mec2-1 strain (AID 157); details: S. cerevisiae mec2-1 strain, at 50.0 µM, active compounds read high
Procedure, shortened: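 Vehicle-treated cultures served as reference for growth inhibition of compound-exposed mec2-1 yeast.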

[3] = NCI Yeast Anticancer Drug Screen. Data for the sgs1 mgt1 strain (AID 161);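 further: 0% = growth of cultures given vehicle only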; details: S. cerevisiae sgs1 mgt1 strain, at 50.0 µM, active compounds read high
Procedure, shortened: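 Read-out: growth inhibition vs vehicle controls. Cells: mutant yeast strain deficient in DNA damage repair.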

[4] = NCI Yeast Anticancer Drug Screen. Data for the cln2 rad14 strain (AID 165);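 further: 0% = growth equal to vehicle treated cultures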; details: S. cerevisiae cln2 rad14 strain, at 50.0 µM, active compounds read high
Procedure, shortened: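 Each compound was tested on cln2 rad14 yeast. Inhibition of growth was calculated against vehicle-exposed controls.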

[5] = NCI Yeast Anticancer Drug Screen. Data for the bub3 strain (AID 167); details: S. cerevisiae bub3 mutant strain, at 50.0 µM, active compounds read high
Procedure, shortened: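 Mutant yeast screening strain plus compound; vehicle-treated cultures serve as the 0% inhibition reference.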

[6] = NCI Yeast Anticancer Drug Screen. Data for the mlh1 rad18 strain (AID 175); details: S. cerevisiae mlh1 rad18 strain growth inhibition; at 50.0 µM; active compounds read high
Procedure, shortened: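 Vehicle-treated cultures served as the reference for growth inhibition in a yeast strain carrying DNA damage repair alterations exposed to each compound.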

Measured: growth inhibition

Cc1ccc(NC(=O)c2ccc(C)c(N)c2)c(C)c1
inactive: [1] -16.2% | [2] -21.2% | [3] -15.8% | [4] -9.7% | [5] -25.1% | [6] -5.7%

OCC(O)COc1cccc2cccnc12 (centres undefined)
inactive: [1] 4.75% | [2] -15% | [3] 0.4% | [4] -26.1% | [5] 11.2% | [6] 8.3%

O=C(O)C(=O)C(c1ccccc1)c1ccccc1
inactive: [1] -0.4% | [2] 6.9% | [3] -21.1% | [4] -29.1% | [5] -22.9% | [6] -5.3%

O=S(=O)(Nc1cccc(C(F)(F)F)c1)c1ccc(F)cc1
inactive: [1] 6.95% | [2] 9.5% | [3] 11% | [4] 12.9% | [5] -3.5% | [6] 42.9%

CSc1ccc2c(c1)Cc1cc(NC(C)=O)ccc1-2
inactive: [1] 8.8% | [2] -9.05% | [3] -4.25% | [4] -12.3% | [5] -11.8% | [6] 1.05%

C=C(C(N)=O)c1ccc([N+](=O)[O-])o1
active: [6] 90%
inactive: [1] 52.4% | [2] 44.7% | [3] 62.4% | [4] 30% | [5] 19.8%

O=C1c2cscc2C(=O)c2c(OCc3ccccc3)ccc(OCc3ccccc3)c21
inactive: [1] 3.7% | [2] 6.65% | [3] -7.45% | [4] -5.3% | [5] 1.95% | [6] 7.4%

COC(=O)/C=C(/C(=O)OC)C1(C)c2cc(C(=O)OC)c(C(=O)OC)c(N)c2C(=N)N1c1ccccc1 (centres undefined)
inactive: [1] -3.75% | [2] 25.9% | [3] 1% | [4] -12.4% | [5] -5.15% | [6] -0.9%

O=C1NCC2(CCN(Cc3ccccc3)CC2)N1c1ccccc1
inactive: [1] 7.6% | [2] 3.05% | [3] 2.4% | [4] 4.85% | [5] -13.1% | [6] 13.7%

O=[N+]([O-])/C(C(Cl)=C(Cl)Cl)=C(\SCc1ccccc1)N1CCCCC1
inactive: [1] -25.6% | [2] -8.1% | [3] 6.75% | [4] 19.4% | [5] 31.7% | [6] 14.6%

CN(C)CCNCCN
inactive: [1] 4% | [2] -28.4% | [3] -6.2% | [4] -1.55% | [5] -9.75% | [6] -15.6%

CC[O-].CC[O-].COc1ccc(C(=O)[CH-]C(C)=O)cc1OC.COc1ccc(C(=O)[CH-]C(C)=O)cc1OC.[Ti+4]
inactive: [1] -17.4% | [2] 18.5% | [3] -2.7% | [4] 9.85% | [5] 29.9% | [6] -10.3%

COC1(OC)c2no[n+]([O-])c2CCC1O (centres undefined)
inactive: [1] -6.6% | [2] -17.4% | [3] -24.1% | [4] 10% | [5] 4% | [6] -4.45%

CC1=CCS(=O)(=O)C1
inactive: [1] 22.4% | [2] 1.55% | [3] 12.2% | [4] 10.3% | [5] -4.1% | [6] 29%

COc1cc(=O)cc2n(c1=O)CCC2
inactive: [1] -8.45% | [2] -5.05% | [3] -13.2% | [4] -28% | [5] 8.5% | [6] -2.25%

C=C(C)COC(=O)COc1ccc(Cl)cc1
inactive: [1] 1.05% | [2] -32.7% | [3] -3.5% | [4] 0.45% | [5] 3.5% | [6] 5.45%

C#CCN(N=O)C(=O)NC(CCCCNC(=O)OCc1ccccc1)C(=O)OCc1ccccc1 (centres undefined)
inactive: [1] -8.65% | [2] -25.4% | [3] -7.75% | [4] -2.35% | [5] 14.2% | [6] 0.6%

COc1ccc(/C=C/C(=O)OCCC(C)C)cc1
inactive: [1] 3.7% | [2] -16.3% | [3] 3.5% | [4] 16.9% | [5] -21.2% | [6] -16.7%

COc1cc(C2SC(N)=Nc3c2c(C)nn3C(=O)c2ccccc2O)ccc1O (centres undefined)
inactive: [1] -4.9% | [2] 24.1% | [3] 22.5% | [4] -1.35% | [5] 40.4% | [6] 16%

N#CCOc1ccc(/C=C/C(=O)c2ccc(Cl)cc2)cc1
inactive: [1] -39.5% | [2] -53.6% | [3] -23.1% | [4] -23.1% | [5] 20.4% | [6] -21.2%

CC(O)C(NC(=O)C(CCCN)NC(=O)C(CC(O)CN=C(N)N)NC(=O)C(N)CCCN=C(N)N)C(=O)NC(CCCN)C(=O)NC(CC(O)CN=C(N)N)C(=O)NC(Cc1ccc(O)cc1)C(=O)O (centres undefined) (H-R[X12][Orn]T[Orn][X12]Y-OH; configuration not given here)
inactive: [1] -0.15% | [2] -19.4% | [3] -4.1% | [4] 15.1% | [5] -15.2% | [6] 2.45%

CC1(C)Oc2ccc3ccccc3c2C(c2ccc(O)cc2)=C1c1ccccc1
inactive: [1] -51.5% | [2] -11% | [3] 5.2% | [4] 7.75% | [5] -3.1% | [6] -20.6%

CCCCOC(=O)/C=C\C(=O)NC(=O)NC(C)(C)C
inactive: [1] -7.55% | [2] 1.2% | [3] -4.3% | [4] -33.1% | [5] 5.05% | [6] 3.15%

C1CCC(CN2CCN(CC3CCCCO3)CC2)OC1 (centres undefined)
inactive: [1] -2.4% | [2] -11.5% | [3] -1.05% | [4] -41.8% | [5] 0.25% | [6] 3.05%

CC1=C(C(=O)NCCc2ccccc2)CC(C(=O)NCCc2ccccc2)=C(C)N1
inactive: [1] -9.8% | [2] 6.4% | [3] 5.75% | [4] 14.5% | [5] -13.2% | [6] -32.1%

CSc1nc(N(C)C)c2[nH]ncc2n1
inactive: [1] 5.25% | [2] -0.5% | [3] -3.6% | [4] -10.6% | [5] 19.7% | [6] 3.25%

O=[N+]([O-])c1cccc2nc3ccccc3c(NCCc3ccccn3)c12
inactive: [1] 13.3% | [2] -19.9% | [3] 20.6% | [4] -32.4% | [5] -17.1% | [6] 13.8%

CN(/N=C/c1ccccc1)c1nnnn1-c1ccccc1
inactive: [1] 3.2% | [2] -5.7% | [3] -5.85% | [4] 33% | [5] 0.6% | [6] 9.9%

C/C(O)=C(/C=NC(=S)c1ccncc1)C(=O)Nc1ccccc1
inactive: [1] -36.8% | [2] -1.8% | [3] -49% | [4] -26.5% | [5] -45.1% | [6] -36.3%

O=CC(=O)c1ccc(F)cc1
inactive: [1] -20.2% | [2] -10% | [3] -0.15% | [4] -15.2% | [5] -8.55% | [6] 2%

COc1cc(NS(=O)(=O)c2ccccc2)ccc1C
inactive: [1] 27.6% | [2] -20.3% | [3] 14.7% | [4] 12.3% | [5] 22.4% | [6] 24.9%

COc1ccc(-c2cc(-c3ccccc3)c(C#N)c(=O)[nH]2)cc1
inactive: [1] 22.9% | [2] 5.85% | [3] 17.4% | [4] 17% | [5] 6.3% | [6] 21%

CCn1c(C)nc2ccccc21
inactive: [1] -12.7% | [2] -6.55% | [3] 2.5% | [4] -0.5% | [5] -16.1% | [6] 1.5%

COc1ccc(CC[n+]2cccc(/C(=N/O)c3ccccc3)c2)cc1OC
inactive: [1] 46.9% | [2] -8.3% | [3] 25.2% | [4] 2.7% | [5] 8.25% | [6] 6.35%

CCCCCCC(C)Oc1ccccc1Cl (centres undefined)
inactive: [1] 5.35% | [2] -11.5% | [3] 7.9% | [4] -23.9% | [5] 6.4% | [6] -20.6%

CC(=O)Nc1ccc(NS(=O)(=O)c2ccc3nc(C)n(NS(=O)(=O)c4ccc(NC(C)=O)cc4)c(=O)c3c2)cc1
inactive: [1] 29.1% | [2] 38% | [3] 29.1% | [4] 15.4% | [5] 39.2% | [6] 15.3%

COc1ccc(NC(=O)Oc2ccc(OC)cc2)cc1
inactive: [1] 5.75% | [2] 12.2% | [3] 0.75% | [4] 11.2% | [5] 5.5% | [6] -16.1%

COC(=O)C1=C(C)N(NC(N)=O)C2(N)N(NC(N)=O)C(C)=C(C(=O)OC)C12C(=O)OC (centres undefined)
inactive: [1] -9.65% | [2] -31.2% | [3] -43.2% | [4] -9.7% | [5] -4% | [6] -26.4%

CCOC(=O)CC1CN(C(=O)c2ccccc2)CCC12OCCO2 (centres undefined)
inactive: [1] -3.4% | [2] -4.3% | [3] -4% | [4] -5.05% | [5] -2.35% | [6] -5.3%
